# Laboratory results as given in paper PMC11062922 (Nature Chemical Biology, 2023).
# Read-outs that look alike come from different tables or passages of the source.
# Columns and labels:
# Conditions in all cases: read-out: apparent Kd, n = 1
# MAPK10 = system: MAPK10
# PBK = system: PBK
# PDGFRB = system: PDGFRB
# PRKAA1 = system: PRKAA1
# [1] = compound concentrations:100 nM and 1000 nM (sheet 'Lestaurtinib' of Supplementary Table 1),run:Lestaurtinib_02584_R1,Plate:MR017
# [2] = compound concentrations:100 nM and 1000 nM (sheet 'Lestaurtinib' of Supplementary Table 1),run:Lestaurtinib_02584_R3,Plate:MR017
# [3] = compound concentrations:100 nM and 1000 nM (sheet 'Lestaurtinib' of Supplementary Table 1),run:Lestaurtinib_02601_R1,Plate:MR018
# [4] = compound concentrations:100 nM and 1000 nM (sheet 'Lestaurtinib' of Supplementary Table 1),run:Lestaurtinib_02606_R3,Plate:MR019
# [5] = compound concentrations:100 nM and 1000 nM (sheet 'Lestaurtinib' of Supplementary Table 1),run:Lestaurtinib_02724_R2,Plate:MR021
# [6] = compound concentrations:100 nM and 1000 nM (sheet 'Lestaurtinib' of Supplementary Table 1),run:Lestaurtinib_02741_R2,Plate:MR023
# [7] = compound concentrations:100 nM and 1000 nM (sheet 'Lestaurtinib' of Supplementary Table 1),run:Lestaurtinib_02748_R3,Plate:MR024
# [8] = compound concentrations:100 nM and 1000 nM (sheet 'Lestaurtinib' of Supplementary Table 1),run:Lestaurtinib_02766_R1,Plate:MR027
# [9] = compound concentrations:100 nM and 1000 nM (sheet 'Lestaurtinib' of Supplementary Table 1),run:Lestaurtinib_02795_R3,Plate:MR022
# [10] = compound concentrations:100 nM and 1000 nM (sheet 'Lestaurtinib' of Supplementary Table 1),run:Lestaurtinib_02896_R3,Plate:MR030
# [11] = compound concentrations:100 nM and 1000 nM (sheet 'Lestaurtinib' of Supplementary Table 1),run:Lestaurtinib_03172_R1,Plate:MR031
# [12] = compound concentrations:100 nM and 1000 nM (sheet 'Lestaurtinib' of Supplementary Table 1),run:Lestaurtinib_03172_R2,Plate:MR031
# [13] = compound concentrations:100 nM and 1000 nM (sheet 'Lestaurtinib' of Supplementary Table 1),run:Lestaurtinib_03252_R1,Plate:MR032
# [14] = compound concentrations:100 nM and 1000 nM (sheet 'Lestaurtinib' of Supplementary Table 1),run:Lestaurtinib_03252_R2,Plate:MR032
# [15] = compound concentrations:100 nM and 1000 nM (sheet 'Lestaurtinib' of Supplementary Table 1),run:Lestaurtinib_03260_R2,Plate:MR033
# [16] = compound concentrations:100 nM and 1000 nM (sheet 'Lestaurtinib' of Supplementary Table 1),run:Lestaurtinib_02381_R2,Plate:MR004
# [17] = compound concentrations:100 nM and 1000 nM (sheet 'Lestaurtinib' of Supplementary Table 1),run:Lestaurtinib_02741_R1,Plate:MR023
# [18] = compound concentrations:100 nM and 1000 nM (sheet 'Lestaurtinib' of Supplementary Table 1),run:Lestaurtinib_02896_R2,Plate:MR030
# [19] = compound concentrations:100 nM and 1000 nM (sheet 'Lestaurtinib' of Supplementary Table 1),run:Lestaurtinib_02381_R1,Plate:MR004
substance,measurement,setting,value
Lestaurtinib,potency estimated from few doses,"MAPK10; compound concentrations:100 nM and 1000 nM (sheet 'Lestaurtinib' of Supplementary Table 1),run:Lestaurtinib_02572_R1,Plate:MR015",896 nM
same,potency estimated from few doses,"MAPK10; compound concentrations:100 nM and 1000 nM (sheet 'Lestaurtinib' of Supplementary Table 1),run:Lestaurtinib_02577_R2,Plate:MR016",636 nM
same,potency estimated from few doses,"MAPK10; compound concentrations:100 nM and 1000 nM (sheet 'Lestaurtinib' of Supplementary Table 1),run:Lestaurtinib_02577_R3,Plate:MR016",743 nM
same,potency estimated from few doses,MAPK10; [1],744 nM
same,potency estimated from few doses,MAPK10; [2],692 nM
same,potency estimated from few doses,MAPK10; [3],819 nM
same,potency estimated from few doses,MAPK10; [4],845 nM
same,potency estimated from few doses,"MAPK10; compound concentrations:100 nM and 1000 nM (sheet 'Lestaurtinib' of Supplementary Table 1),run:Lestaurtinib_02624_R1,Plate:MR020",802 nM
same,potency estimated from few doses,"MAPK10; compound concentrations:100 nM and 1000 nM (sheet 'Lestaurtinib' of Supplementary Table 1),run:Lestaurtinib_02624_R2,Plate:MR020",1320 nM
same,potency estimated from few doses,"MAPK10; compound concentrations:100 nM and 1000 nM (sheet 'Lestaurtinib' of Supplementary Table 1),run:Lestaurtinib_02624_R3,Plate:MR020",818 nM
same,potency estimated from few doses,"MAPK10; compound concentrations:100 nM and 1000 nM (sheet 'Lestaurtinib' of Supplementary Table 1),run:Lestaurtinib_02724_R1,Plate:MR021",870 nM
same,potency estimated from few doses,MAPK10; [5],518 nM
same,potency estimated from few doses,"MAPK10; compound concentrations:100 nM and 1000 nM (sheet 'Lestaurtinib' of Supplementary Table 1),run:Lestaurtinib_02724_R3,Plate:MR021",573 nM
same,potency estimated from few doses,MAPK10; [6],929 nM
same,potency estimated from few doses,"MAPK10; compound concentrations:100 nM and 1000 nM (sheet 'Lestaurtinib' of Supplementary Table 1),run:Lestaurtinib_02748_R1,Plate:MR024",747 nM
same,potency estimated from few doses,"MAPK10; compound concentrations:100 nM and 1000 nM (sheet 'Lestaurtinib' of Supplementary Table 1),run:Lestaurtinib_02748_R2,Plate:MR024",824 nM
same,potency estimated from few doses,MAPK10; [7],1610 nM
same,potency estimated from few doses,"MAPK10; compound concentrations:100 nM and 1000 nM (sheet 'Lestaurtinib' of Supplementary Table 1),run:Lestaurtinib_02765_R1,Plate:MR026",795 nM
same,potency estimated from few doses,"MAPK10; compound concentrations:100 nM and 1000 nM (sheet 'Lestaurtinib' of Supplementary Table 1),run:Lestaurtinib_02765_R3,Plate:MR026",501 nM
same,potency estimated from few doses,MAPK10; [8],1530 nM
same,potency estimated from few doses,MAPK10; [9],886 nM
same,potency estimated from few doses,"MAPK10; compound concentrations:100 nM and 1000 nM (sheet 'Lestaurtinib' of Supplementary Table 1),run:Lestaurtinib_02802_R2,Plate:MR029",1410 nM
same,potency estimated from few doses,"MAPK10; compound concentrations:100 nM and 1000 nM (sheet 'Lestaurtinib' of Supplementary Table 1),run:Lestaurtinib_02896_R1,Plate:MR030",532 nM
same,potency estimated from few doses,MAPK10; [10],592 nM
same,potency estimated from few doses,MAPK10; [11],784 nM
same,potency estimated from few doses,MAPK10; [12],591 nM
same,potency estimated from few doses,MAPK10; [13],932 nM
same,potency estimated from few doses,MAPK10; [14],717 nM
same,potency estimated from few doses,MAPK10; [15],671 nM
same,potency estimated from few doses,"PBK; compound concentrations:100 nM and 1000 nM (sheet 'Lestaurtinib' of Supplementary Table 1),run:Lestaurtinib_02364_R3,Plate:MR002",2310 nM
same,potency estimated from few doses,PBK; [16],1820 nM
same,potency estimated from few doses,"PBK; compound concentrations:100 nM and 1000 nM (sheet 'Lestaurtinib' of Supplementary Table 1),run:Lestaurtinib_02606_R1,Plate:MR019",1970 nM
same,potency estimated from few doses,PBK; [4],2120 nM
same,potency estimated from few doses,PBK; [17],1530 nM
same,potency estimated from few doses,PBK; [7],1440 nM
same,potency estimated from few doses,PBK; [8],1690 nM
same,potency estimated from few doses,"PBK; compound concentrations:100 nM and 1000 nM (sheet 'Lestaurtinib' of Supplementary Table 1),run:Lestaurtinib_02766_R3,Plate:MR027",1760 nM
same,potency estimated from few doses,PBK; [18],1580 nM
same,potency estimated from few doses,PBK; [10],1970 nM
same,potency estimated from few doses,PBK; [11],1810 nM
same,potency estimated from few doses,"PBK; compound concentrations:100 nM and 1000 nM (sheet 'Lestaurtinib' of Supplementary Table 1),run:Lestaurtinib_03172_R3,Plate:MR031",1840 nM
same,potency estimated from few doses,"PDGFRB; compound concentrations:100 nM and 1000 nM (sheet 'Lestaurtinib' of Supplementary Table 1),run:Lestaurtinib_02364_R1,Plate:MR002",2200 nM
same,potency estimated from few doses,PDGFRB; [19],1570 nM
same,potency estimated from few doses,"PDGFRB; compound concentrations:100 nM and 1000 nM (sheet 'Lestaurtinib' of Supplementary Table 1),run:Lestaurtinib_02407_R3,Plate:MR005",428 nM
same,potency estimated from few doses,"PDGFRB; compound concentrations:100 nM and 1000 nM (sheet 'Lestaurtinib' of Supplementary Table 1),run:Lestaurtinib_02437_R2,Plate:MR007",717 nM
same,potency estimated from few doses,"PDGFRB; compound concentrations:100 nM and 1000 nM (sheet 'Lestaurtinib' of Supplementary Table 1),run:Lestaurtinib_02437_R3,Plate:MR007",1300 nM
same,potency estimated from few doses,"PDGFRB; compound concentrations:100 nM and 1000 nM (sheet 'Lestaurtinib' of Supplementary Table 1),run:Lestaurtinib_02438_R2,Plate:MR008",2020 nM
same,potency estimated from few doses,"PDGFRB; compound concentrations:100 nM and 1000 nM (sheet 'Lestaurtinib' of Supplementary Table 1),run:Lestaurtinib_02438_R3,Plate:MR008",1360 nM
same,potency estimated from few doses,"PDGFRB; compound concentrations:100 nM and 1000 nM (sheet 'Lestaurtinib' of Supplementary Table 1),run:Lestaurtinib_02443_R1,Plate:MR009",1570 nM
same,potency estimated from few doses,"PDGFRB; compound concentrations:100 nM and 1000 nM (sheet 'Lestaurtinib' of Supplementary Table 1),run:Lestaurtinib_02443_R3,Plate:MR009",279 nM
same,potency estimated from few doses,"PDGFRB; compound concentrations:100 nM and 1000 nM (sheet 'Lestaurtinib' of Supplementary Table 1),run:Lestaurtinib_02473_R1,Plate:MR010",982 nM
same,potency estimated from few doses,"PDGFRB; compound concentrations:100 nM and 1000 nM (sheet 'Lestaurtinib' of Supplementary Table 1),run:Lestaurtinib_02487_R1,Plate:MR012",998 nM
same,potency estimated from few doses,"PDGFRB; compound concentrations:100 nM and 1000 nM (sheet 'Lestaurtinib' of Supplementary Table 1),run:Lestaurtinib_02496_R1,Plate:MR013",1610 nM
same,potency estimated from few doses,"PDGFRB; compound concentrations:100 nM and 1000 nM (sheet 'Lestaurtinib' of Supplementary Table 1),run:Lestaurtinib_02496_R3,Plate:MR013",1530 nM
same,potency estimated from few doses,"PDGFRB; compound concentrations:100 nM and 1000 nM (sheet 'Lestaurtinib' of Supplementary Table 1),run:Lestaurtinib_02566_R2,Plate:MR014",1700 nM
same,potency estimated from few doses,"PDGFRB; compound concentrations:100 nM and 1000 nM (sheet 'Lestaurtinib' of Supplementary Table 1),run:Lestaurtinib_02566_R3,Plate:MR014",1620 nM
same,potency estimated from few doses,"PDGFRB; compound concentrations:100 nM and 1000 nM (sheet 'Lestaurtinib' of Supplementary Table 1),run:Lestaurtinib_02577_R1,Plate:MR016",1800 nM
same,potency estimated from few doses,PDGFRB; [1],1790 nM
same,potency estimated from few doses,"PDGFRB; compound concentrations:100 nM and 1000 nM (sheet 'Lestaurtinib' of Supplementary Table 1),run:Lestaurtinib_02584_R2,Plate:MR017",1590 nM
same,potency estimated from few doses,PDGFRB; [2],1990 nM
same,potency estimated from few doses,PDGFRB; [3],1820 nM
same,potency estimated from few doses,"PDGFRB; compound concentrations:100 nM and 1000 nM (sheet 'Lestaurtinib' of Supplementary Table 1),run:Lestaurtinib_02601_R2,Plate:MR018",1400 nM
same,potency estimated from few doses,"PDGFRB; compound concentrations:100 nM and 1000 nM (sheet 'Lestaurtinib' of Supplementary Table 1),run:Lestaurtinib_02601_R3,Plate:MR018",1970 nM
same,potency estimated from few doses,PDGFRB; [5],749 nM
same,potency estimated from few doses,PDGFRB; [17],1370 nM
same,potency estimated from few doses,PDGFRB; [6],1340 nM
same,potency estimated from few doses,"PDGFRB; compound concentrations:100 nM and 1000 nM (sheet 'Lestaurtinib' of Supplementary Table 1),run:Lestaurtinib_02741_R3,Plate:MR023",1830 nM
same,potency estimated from few doses,"PDGFRB; compound concentrations:100 nM and 1000 nM (sheet 'Lestaurtinib' of Supplementary Table 1),run:Lestaurtinib_02768_R3,Plate:MR028",1580 nM
same,potency estimated from few doses,"PDGFRB; compound concentrations:100 nM and 1000 nM (sheet 'Lestaurtinib' of Supplementary Table 1),run:Lestaurtinib_02795_R1,Plate:MR022",1320 nM
same,potency estimated from few doses,PDGFRB; [9],1600 nM
same,potency estimated from few doses,"PDGFRB; compound concentrations:100 nM and 1000 nM (sheet 'Lestaurtinib' of Supplementary Table 1),run:Lestaurtinib_02802_R1,Plate:MR029",1590 nM
same,potency estimated from few doses,"PDGFRB; compound concentrations:100 nM and 1000 nM (sheet 'Lestaurtinib' of Supplementary Table 1),run:Lestaurtinib_02802_R3,Plate:MR029",1930 nM
same,potency estimated from few doses,PDGFRB; [18],849 nM
same,potency estimated from few doses,PDGFRB; [10],573 nM
same,potency estimated from few doses,PDGFRB; [11],1130 nM
same,potency estimated from few doses,PDGFRB; [12],754 nM
same,potency estimated from few doses,PDGFRB; [13],1320 nM
same,potency estimated from few doses,PDGFRB; [14],970 nM
same,potency estimated from few doses,"PDGFRB; compound concentrations:100 nM and 1000 nM (sheet 'Lestaurtinib' of Supplementary Table 1),run:Lestaurtinib_03260_R1,Plate:MR033",1570 nM
same,potency estimated from few doses,PDGFRB; [15],1930 nM
same,potency estimated from few doses,"PRKAA1; compound concentrations:100 nM and 1000 nM (sheet 'Lestaurtinib' of Supplementary Table 1),run:Lestaurtinib_02339_R2,Plate:MR001",860 nM
same,potency estimated from few doses,"PRKAA1; compound concentrations:100 nM and 1000 nM (sheet 'Lestaurtinib' of Supplementary Table 1),run:Lestaurtinib_02339_R3,Plate:MR001",1330 nM
same,potency estimated from few doses,"PRKAA1; compound concentrations:100 nM and 1000 nM (sheet 'Lestaurtinib' of Supplementary Table 1),run:Lestaurtinib_02364_R2,Plate:MR002",936 nM
same,potency estimated from few doses,"PRKAA1; compound concentrations:100 nM and 1000 nM (sheet 'Lestaurtinib' of Supplementary Table 1),run:Lestaurtinib_02367_R3,Plate:MR003",951 nM
same,potency estimated from few doses,PRKAA1; [19],919 nM
same,potency estimated from few doses,PRKAA1; [16],900 nM
